Bioassay records: PubChem BioAssay, National Center for Advancing Translational Sciences (NCATS)
RORgamma inh – ROR gamma (mouse) transcription inhibition; P51450; Drosophila S2 Gal4-RORgamma UAS-luciferase reporter, 20 h; Potency, µM (doses to about 53.6 µM), actives largely listed as inhibitors; actives 5.4% (n = 310,000); also: nearly all actives have a fitted effect of over 60% in size
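Luminescence from a UAS-regulated Photinus luciferase reporter in stably transfected Drosophila Schneider cells is measured; decreased signal marks ROR gamma inhibition. Fusion expression is induced by 700 uM copper sulfate for 20 hr.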
ALDH1A1 inh – inhibitors of human aldehyde dehydrogenase 1A1. P00352. Purified ALDH1A1, NADH fluorescence, propionaldehyde substrate. Potency, µM (doses to about 75.3 µM), usual class: inhibitors. actives 7.3% (n = 220,000). AID 1030; active = well fitted inhibition curve with a large enough effect, not every such curve was filed as active; inconclusive = small, poorly fitted or top-dose-only effect, or another doubt; inactive = no such curve, though single readings can be large or run the other way
Target sequence (P00352 whole entry, looked up): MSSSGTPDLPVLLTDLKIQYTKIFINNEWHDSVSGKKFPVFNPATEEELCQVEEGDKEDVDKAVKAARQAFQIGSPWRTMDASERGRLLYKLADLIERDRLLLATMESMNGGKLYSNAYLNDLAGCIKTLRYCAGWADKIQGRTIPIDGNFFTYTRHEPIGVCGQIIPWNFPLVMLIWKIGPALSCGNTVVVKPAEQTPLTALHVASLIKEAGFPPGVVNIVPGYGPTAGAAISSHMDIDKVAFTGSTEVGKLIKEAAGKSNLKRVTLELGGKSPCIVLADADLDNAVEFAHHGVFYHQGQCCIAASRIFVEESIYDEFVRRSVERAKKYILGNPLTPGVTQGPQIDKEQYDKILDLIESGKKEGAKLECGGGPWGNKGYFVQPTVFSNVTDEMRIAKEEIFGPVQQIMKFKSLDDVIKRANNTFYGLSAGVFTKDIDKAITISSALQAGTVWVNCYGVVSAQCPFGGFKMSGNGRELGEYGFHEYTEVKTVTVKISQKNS
Sfp inh – Sfp phosphopantetheinyl transferase inhibition; Potency, µM, hits mostly inhibitors; Biochemical Sfp PPTase activity, qHTS; actives 3.5% (n = 310,000);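 also: the enzyme is Sfp with the accession as filed and its product quenches rhodamine fluorescence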
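Fluorescence-quenching assay with 15 nM Sfp, 5 uM rhodamine-CoA and 12.5 uM BHQ-2-labelled ybbR peptide in pH 7.6 Hepes/MgCl2 buffer. Enzyme was pre-incubated with compound for 15 min at room temperature. Rate was taken from the 30-min fluorescence change (525/598 nm).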
PLK1 PBD inh – inhibitors of human PLK1 polo-box domain binding; P53350; Plk1 PBD binding of FITC phosphopeptide, fluorescence polarization; Potency, µM, actives largely listed as inhibitors; actives 2.8% (n = 360,000); also: series mostly up to about 57 µM; nearly all actives have a fitted effect of over 65% in size
Gal4-VP16 FLuc – Gal4-VP16 reporter inhibition counter-screen. Potency, µM (doses to about 53.6 µM), usual class: inhibitors. Drosophila S2 Gal4-VP16 UAS-luciferase, luminescence, 20 h. AID 2546. actives 3.5% (n = 310,000);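 also: Gal4-VP16 expression switched on by copper sulfate through the metallothionein promoter; nearly all actives have a fitted effect of over 50% in size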
Numbers stand for hits; - = inactive; ? = inconclusive; . = not tested or not shown; ! = not active in a repeat; [ ] = remark or other dose. Compounds with a hit are over-represented: about 12% of the library has one in this group of screens. Unless noted, calls follow the shape of the dose curve; as a rule, active = well fitted curve in the direction sought with a large enough effect; inconclusive = small, poorly fitted or top-dose-only effect, or another doubt; inactive = no such curve, though single readings can be large; an effect the other way counts as inactive or inconclusive.

SMILES | RORgamma inh | ALDH1A1 inh | Sfp inh | PLK1 PBD inh | Gal4-VP16 FLuc
O=C(N/N=C/c1cnc(N2CCCCC2)s1)c1ccc(Cl)cc1 | 2.2µM | - | - | 30µM | ?
Cc1cc(C)c(NC(=O)CC(=O)c2ccccc2)c(Cl)c1 | - | . | - | - | -
NC(Cc1ccc(F)cc1)c1csc(Nc2ccc(C(=O)c3ccccc3)cc2)n1 (stereo not drawn) | . | . | . | - | .
COc1ccc(NC(=O)COC(=O)Cn2nnc3ccccc32)cc1 | - | - | - | - | -
O=C1c2ccccc2C(=O)c2c1ccc(C(=O)N1CCCCC1)c2NCCO | - | - | - | - | -
Cc1cc(N/N=C/c2ccc([N+](=O)[O-])o2)nc2ccccc12 | 11µM | - | - | - | ?
Cc1cc(C)n2nc(C(=O)NNC(=O)c3ccccc3)nc2n1 | - | - | 79µM | - | -
O=C(O)c1ccc(/C=N/N2CCN(C3c4ccccc4-c4ccccc43)CC2)cc1 | - | . | ? | ? | -
Cc1cc(C)n(CC2CC(=O)N(c3ccc(F)c(Cl)c3)C2=O)n1 (stereo not drawn) | 14.1µM | - | - | - | -
Cc1nc2c(sc3nc4c(cc32)COC(C)(C)C4)c(=O)n1Cc1ccccc1 | - | ? | - | - | -
Cc1ccc(C(=O)N2CCC(N3CCC(C(=O)N4CCOCC4)CC3)CC2)cc1 | . | . | . | - | .
O=C(CN1CCCC1)Nc1cc(F)ccc1F | - | - | - | - | -
O=C(NCc1cccnc1)c1cccc2c1C(=O)N(Cc1cccnc1)C2 | - | - | - | - | -
COc1ccc(C(=O)Cn2c(C)nc([N+](=O)[O-])c2Br)cc1 | - | . | - | - | ?
O=C(NNC(=O)c1ccccc1[N+](=O)[O-])c1ccc(NC(=O)c2ccccc2)cc1 | - | . | - | - | -
COc1cc(OC)c2c(-c3ccccc3)cc(=O)oc2c1C(CCN1CCCCC1)c1ccc2c(c1)OCO2 (stereo not drawn) | - | . | 13µM! | - | ?
COc1cccc([C@@H]2Oc3ccc(OC)cc3C(=O)[C@H]2OC(=O)N[C@H]2CCCc3ccccc32)c1 | - | ? | - | . | -
CNC(=O)[C@H](C)[C@@H]1C[C@@]1(C)[C@@H](NC(=O)OCc1ccccc1)c1ccccc1 | ? | - | - | - | -
CC1(C(=O)Nc2ccc3ccccc3c2)CC1(Br)Br (stereo not drawn) | 11µM | - | - | - | ?
O=C(Nc1ccccn1)C1(c2ccccc2)CCCC1 | - | ? | - | - | 20µM
CCc1nc2c(OCC3CCCCC3)cccn2c1N(C)C(=O)c1ccc(C)cc1 | . | . | . | - | .
CCNC(=O)C1(C)CCN(C(=O)c2ccc(-c3ccccc3)cc2)C1 (stereo not drawn) | . | . | . | - | .
COc1ccccc1Nc1nc(N)nc(CSC(=S)N2CCN(c3ccccc3)CC2)n1 | - | - | - | - | -
CC(C)(C)CC(=O)NC(=S)Nc1ccccc1[N+](=O)[O-] | 6.31µM | - | - | - | ?
CSc1ccccc1OCc1cc(C(=O)N(C)Cc2nonc2C)no1 | - | . | - | - | -
SMILES | RORgamma inh | ALDH1A1 inh | Sfp inh | PLK1 PBD inh | Gal4-VP16 FLuc
Cc1cccc(NC(=O)/C(C#N)=C\c2cc(C)n(-c3ccc(C(=O)O)cc3)c2C)c1 | ? | 3.2µM | - | - | -
Nc1ccccc1C(=O)NCc1ccco1 | - | . | - | - | -
CC(=O)c1cccc(OCC(O)CN2CCN(S(=O)(=O)c3c(F)cccc3F)CC2)c1 (stereo not drawn) | - | . | ? | 19µM | -
c1ccc2nc3c(nc2c1)c1ccccc1n3CCN1CCOCC1 | - | - | - | - | -
COC(=O)c1ccccc1NC(=S)NC(=O)COc1ccccc1Cl | 10µM | - | - | ? | ?
CC(OC(=O)c1ccc(C(C)(C)C)cc1)C(=O)NC1CCCCC1C (stereo not drawn) | - | . | - | - | 14µM
CC1(C(=O)NS(=O)(=O)c2ccc(C#N)cc2)CCN1C(=O)Cc1ccccc1Cl (stereo not drawn) | . | . | . | - | .
CCCCn1c(=N)n(CC(=O)C(C)(C)C)c2ccccc21 | 5.01µM | ? | - | - | ?
CN1C(=O)C(Cc2cnc[nH]2)NC1=S (stereo not drawn) | - | . | 79µM | - | -
Cc1nnc(SCC(=O)c2cc(C)n(-c3c(C)n(C)n(-c4ccccc4)c3=O)c2C)s1 | -[10 µM] | - | - | - | -
CCC(=O)/C=C1/Sc2ccc(OC)cc2N1CC | - | - | - | ? | -
COc1ccccc1NC(=O)/C=C\c1ccco1 | - | . | 56µM | ? | ?
O=C(Nc1nc2ccccc2s1)C1c2ccccc2Oc2ccccc21 | 11.2µM | - | - | - | ?
O=S1(=O)N[C@@H](Cc2ccccc2)COc2cccc(N3CCC[C@@H]3CO)c21 | . | . | . | - | .
CC1(C)CC(NS(=O)(=O)c2ccc(C(C)(C)C)cc2)CC(C)(C)N1 | ? | . | - | - | -
C(=NNc1ccc2ccccc2n1)c1ccccn1 | . | . | . | - | .
O=C(Nc1ccc(N2CCCC2)c(Cl)c1)c1ccc([N+](=O)[O-])o1 | ? | 3.55µM | - | - | -[10 µM]
COc1ccc2c(c1)C(=O)[C@@H](OC(=O)NCCOc1ccccc1)[C@H](c1ccc(OC)c(Br)c1)O2 | - | - | - | . | -
CCCCN1C(=O)/C(=C/C=C2/CC(C)(C)CN2C)SC1=S | -[10 µM] | 6.31µM | - | - | -
CC1CCCN(c2nc3c(c(=O)[nH]c(=O)n3C)n2Cc2ccccc2Cl)C1 (stereo not drawn) | - | 10µM | ? | - | -
O=S(=O)(/N=C(/NC(=S)Nc1ccccc1)c1ccccc1)c1ccc(Cl)cc1 | ? | . | 44.7µM | 11.9µM | ?
CC(=O)Nc1c(Br)cc2c(c1Br)C(=O)c1ccccc1-2 | . | . | . | - | .
CN(C)c1nc(-c2ccoc2)nc2ccccc12 | - | - | 50µM | . | -
CCCOc1cccc(-c2cc(-c3n[nH]c(=S)n3CC)c3ccccc3n2)c1 | 1.3µM | - | - | - | -
O=S1(=O)N[C@@H](Cc2ccccc2)COc2cccc(N3CCN(Cc4ccccc4F)CC3)c21 | . | . | . | - | .
SMILES | RORgamma inh | ALDH1A1 inh | Sfp inh | PLK1 PBD inh | Gal4-VP16 FLuc
Cc1ccc(-c2cn(-c3ccccc3F)c(=S)[nH]2)cc1 | 1.8µM | . | - | ? | 7.1µM
CC#CCC1(C(=O)OC)C(=O)NC[C@H]1c1ccccc1 (stereo partly drawn) | - | - | - | . | -
C=CCOc1c(Br)cc(/C=N/n2c(CC)n[nH]c2=S)cc1Br | 7.9µM | - | 79µM | - | 7.9µM
CNC(=O)C1(CC(C)C)C=CCN1C(=O)c1ccccc1 (stereo not drawn) | - | - | - | . | -
COc1cccc(C(=O)NC(=S)Nc2ccc(N(C)C)cc2)c1 | 3.5µM | 10µM | ? | - | ?
CC(=O)c1ccc(Nc2nc(CN)cs2)cc1 | . | . | . | - | .
Cc1cccc(OCCn2c(-c3ccco3)nc3ccccc32)c1 | 16µM | ? | ? | - | -
CC(NCC1(N2CCOCC2)CCCCC1)C(=O)N1CCc2ccccc21 (stereo not drawn) | - | - | - | - | -
COc1ccc2oc(=Nc3ccccc3)c(-c3nc4ccccc4[nH]3)cc2c1 | 10µM | - | - | - | ?
COc1cccc(S(=O)(=O)Nc2ccc(C(=O)N3CCN(C(=O)c4ccco4)CC3)cc2)c1 | ? | 18µM | - | - | ?
CCN1C(=O)c2cccc3c(S(=O)(=O)Nc4c(C)n(C)n(-c5ccccc5)c4=O)ccc1c23 | - | 14µM | - | - | -
